# Shown is part of a subset that was picked to be rich in hits.
# CBX7 AlphaScr = CBX7 chromodomain binding inhibitors, primary screen, biochemical, AlphaScreen | Chromobox protein homolog 7 (Homo sapiens), O95931 | normalised signal (fraction of DMSO) (concentration not given with the values) | AID 1224903, 2016 | AlphaScreen His6-CBX7 / biotin-H3K27me3 peptide binding; stronger effect = lower value | hit rate 1.1% among 66,000; in the data active = normalised signal below about 0.5
# Target sequence (O95931 whole entry, looked up): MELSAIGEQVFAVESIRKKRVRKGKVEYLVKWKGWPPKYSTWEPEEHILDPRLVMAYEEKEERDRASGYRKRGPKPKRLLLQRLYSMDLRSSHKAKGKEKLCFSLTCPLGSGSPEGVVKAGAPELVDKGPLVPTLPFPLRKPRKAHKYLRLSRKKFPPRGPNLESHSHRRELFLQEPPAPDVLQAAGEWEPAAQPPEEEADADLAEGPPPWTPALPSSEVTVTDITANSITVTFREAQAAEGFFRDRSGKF
# Hits are given with their value; 0 = inactive.
SMILES,CBX7 AlphaScr
CCc1ccccc1NC(=O)C1CCCN(S(=O)(=O)c2cccs2)C1 (stereo not given),0
CCn1c(=O)c(-c2ccc3ccccc3n2)cc2cc(Br)ccc21,0
Nc1nonc1-c1nc2ccccc2n1Cc1cccc(Br)c1,0
CCCOc1ccc(N2C(=O)CC(NCCc3ccccc3F)C2=O)cc1 (stereo not given),0
O=C(Nc1nc(-c2ccncc2)cs1)c1ccc(S(=O)(=O)N2CCOCC2)cc1,0
CCOC(=O)c1cnc2c(OC)cccc2c1N1CCN(c2ccccc2)CC1,0
CC(=O)N1CCc2cc(S(=O)(=O)NCCN3CCN(c4ccccc4F)CC3)ccc21,0
O=S(=O)(c1ccc(F)cc1)N(CCCN1CCOCC1)Cc1cccs1,0
Cn1c(CNc2cc(Cl)ccc2Cl)nc2ccccc21,0
C=CCc1cc(C)ccc1OCC(O)CN1CCCCC1 (stereo not given),0
Cc1cc(C)c2c(n1)SCC(=O)N2CC(=O)NCc1ccccc1Cl,0
COc1ccc(-n2ccnc2SCC(=O)Nc2cccc(C)c2)cc1,0
COC(=O)c1c[nH]n2c(NC3CCC(C)CC3)c(-c3ccc(F)cc3)nc12 (stereo not given),0.251
COc1ccc(-c2nnc(NC(=O)c3ccc(S(=O)(=O)N(C)C)cc3)o2)cc1,0.037
Cc1ccc(OCCCCc2c(C)n[nH]c2C)c(C(C)(C)C)c1,0.42
COc1ccc(CN2C(=O)N(c3ccccc3)C(=O)C2CC(=O)Nc2ccc(OC)cc2)cc1 (stereo not given),0
CCN(CC)c1ccc(C(=O)Nc2ccccc2-c2nc3ccccc3s2)cc1,0
CCOC(=O)c1cnc2ccc(OCC)cc2c1Nc1ccc2c(c1)OCO2,0.42
O=C(Nc1ccc(F)cc1F)c1cnc2sccn2c1=O,0
CC1CC(C)CN(S(=O)(=O)c2ccc(C(=O)Nc3nnc(-c4ccc(Cl)s4)o3)cc2)C1 (stereo not given),0.395
O=C1c2cccnc2C(Nc2ccc(F)cc2)N1Cc1ccc(F)cc1 (stereo not given),0
c1ccc(-c2nc3ccccn3c2Nc2ccc3c(c2)OCCO3)nc1,0.073
O=C(Nc1ccc(F)cc1)C1CC(=O)N(c2ccc(Cl)cc2)C1 (stereo not given),0
O=S(=O)(Nc1nccs1)c1ccc(Nc2nnc(-c3ccc(Cl)cc3)c3ccccc23)cc1,0.23
CCCCN(C)S(=O)(=O)c1ccc(C(=O)Nc2ccc(-c3nc4ccccc4[nH]3)cc2)cc1,0
SMILES,CBX7 AlphaScr
Cc1cc(NC(=O)CSc2nccn2C)ccc1F,0
N#Cc1nc(COc2ccccc2Cl)oc1N1CCCCCC1,0
CC(C(=O)NC1CCCCC1)C1Sc2ccccc2NC1=O (stereo not given),0
COc1ccc(-c2nnc(Nc3ccc(Cl)c(Cl)c3)c3ccccc23)cc1,0
O=C(Nc1nnc(C2CC2)o1)c1ccc(S(=O)(=O)N2CCCc3ccccc32)cc1,0
CCN(C(=O)CCc1nc(-c2ccccc2F)no1)c1ccccc1,0
COc1cccc(CNC(=O)CCc2cn(Cc3ccc(C)cc3)c3ccccc23)c1,0
CCOC(=O)N1CCC(NC(=O)c2cc3c(s2)-c2ccccc2OC3)CC1,0
Cc1ccc(-c2nc3cnccn3c2NC2CCCC2)cc1,0
O=C1CN(C(=O)CC2CCCCC2)C(c2ccc(F)cc2)c2cc(Br)ccc2N1 (stereo not given),0
O=C(Nc1nc(-c2ccccc2)c(C(=O)c2ccccc2)s1)c1ccc(Br)cc1,0
CCOc1ccc(Nc2cc(C(=O)NCc3ccc4c(c3)OCO4)c3ccccc3n2)cc1,0
O=C(O)c1cccc(Nc2nc(-c3ccccn3)cs2)c1,0.148
O=C(Nc1ccc(N2CCCC2=O)cc1)c1ncn[nH]1,0.0091
CCOc1ccc(-c2nnc(Nc3ccc(C(=O)N(C)C)cc3)c3ccccc23)cc1,0
CC(C)c1ccc(NC(=O)CCc2nc(-c3ccccc3F)no2)cc1,0
CCOc1ccc2nc(N3CCC(C(=O)N4CCN(C)CC4)CC3)sc2c1,0
Cc1ccnc(Nc2nc(-c3sc(N)nc3C)cs2)c1,0.4
c1ccc(Cn2c(NCc3ccc4c(c3)OCO4)nc3ccccc32)cc1,0
COc1cccc(-n2ccnc2SCC(=O)Nc2cccc(C(F)(F)F)c2)c1,0
CCOC(=O)c1cc(-c2ccccc2)n(-c2cccc(C(=O)NC3CCCCC3)c2)c1C,0
CN1CCN(c2oc(COc3ccc(F)cc3)nc2C#N)CC1,0
CCCN(CCC)CCCNC(=O)Cn1ncc2c1-c1ccccc1OC2,0
O=C(CSc1nnnn1-c1ccccc1)Nc1ncccn1,0.13
CC(C)CCNC(=O)c1ccc2nc(-c3ccco3)c(-c3ccco3)nc2c1,0
SMILES,CBX7 AlphaScr
CCCN(CCC)S(=O)(=O)c1ccc(C(=O)Nc2nc(-c3ccncc3)cs2)cc1,0
Nc1c2c(nc3ccccc13)N(c1ccc(Cl)c(Cl)c1)CC2,0
CCc1nnc(NC(=O)c2ccc(S(=O)(=O)N3CC(C)CC(C)C3)cc2)o1 (stereo not given),0
CCOC(=O)c1ccc(NC2c3ncccc3C(=O)N2Cc2ccc(F)cc2)cc1 (stereo not given),0.445
Cc1ccc2c(c1)Oc1cc([N+](=O)[O-])cc(Oc3cccc(Cl)c3Cl)c1C(=O)N2,0.2
Clc1ccc(-c2csc(Nc3ccccc3)n2)cc1Cl,0
CCOC(=O)c1cc(-c2ccsc2)no1,0
Cc1oc(-c2cccs2)nc1CN1CCCC(C(=O)NC2CCCCCCC2)C1 (stereo not given),0
Cn1c(CNc2ccccc2O)nc2ccccc21,0.46
CCc1ccc(NS(=O)(=O)c2ccc3[nH]cc(C(=O)NCc4ccccn4)c(=O)c3c2)cc1,0
Cc1nccn1-c1nc2nonc2nc1Nc1cccc(Br)c1,0
CCOC(=O)N1CCC(Nc2c(NCc3cccnc3)c(=O)c2=O)CC1,0
CCc1cc(C(=O)Cc2ccc3ccccc3n2)c(O)cc1OC,0.34
COC(=O)CC1Oc2ccc(Cl)cc2NC1=O (stereo not given),0
Cc1cccn2c(Nc3ccc4c(c3)OCCO4)c(-c3cccc(Cl)c3)nc12,0
COc1ccc(OC)c(NC(=O)c2c(NCc3ccncc3)sc3c2CCC(C)C3)c1 (stereo not given),0
CCc1ccc(NC(=O)COc2cc(=O)n(CC)c3ccccc23)cc1,0
COc1cc(CN2CCN(Cc3ccccc3Br)CC2)cc(OC)c1OC,0
N#Cc1nc(-c2ccccc2)oc1N1CCOCC1,0
CC1CCN(CCCNC(=O)CCNC(=O)Cn2ccc3ccccc3c2=O)CC1,0
CC(C)=CCC/C(C)=C\CC/C(C)=C/COc1ccc2ccc(=O)oc2c1,0
Cc1ccc(Nc2c(-c3ccc(N4CCOCC4)cc3)nc3sccn23)cc1C,0.49
COc1ccccc1C(=O)N1CC(=O)Nc2ccc(Br)cc2C1c1ccc(F)cc1 (stereo not given),0
C=CCN(C(=O)Cc1c(C(=O)O)[nH]c2ccc(Cl)cc12)c1ccccc1,0
O=C(Nc1nc(-c2nc3ccccc3s2)cs1)c1ccc(S(=O)(=O)N2CCCCCC2)cc1,0
COc1cc(CN2CCN(Cc3cccc4ccccc34)CC2)cc(OC)c1,0
CCC1Oc2ccc(C)cc2N(CC(=O)NCCC(C)C)C1=O (stereo not given),0
CC1CC(C)CN(S(=O)(=O)c2ccc(C(=O)Nc3nc(-c4ccncc4)cs3)cc2)C1 (stereo not given),0
Cc1ccc(CNC(=O)CN2C(=O)COc3ccc(Cl)cc32)cc1,0
